The record followed here is PubChem BioAssay.

Experiment [1] is described as follows: viability loss in pontine glioma line – cell-based, SU-DIPG-XVII, MIPE5.0, CellTiter-Glo, qHTS, dose response (AID 1347060; cut-off not given, nearly all actives have AC50 up to about 26 µM;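 on AC50: cells exposed to compound for 48 hours before viability readout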). As to conditions: CellTiter-Glo ATP luminescence.
A short description of experiment [2]: viability loss in pontine glioma line – cell-based, SU-DIPG-XIII, MIPE4.0, CellTiter-Glo, qHTS, dose response (AID 1347061; cut-off not given, nearly all actives have AC50 up to about 37 µM;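 further: cells exposed to compound for 48 hours before readout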). The following applies: CellTiter-Glo ATP luminescence. Background: ATP-based viability assays read luminescence as a measure of living cells.
A short description of experiment [3]: viability loss in pontine glioma line – cell-based, JHH-DIPG-1, MIPE4.0, CellTiter-Glo, qHTS, dose response (AID 1347062; cut-off not given, nearly all actives have AC50 up to about 27 µM;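 on AC50: cells exposed to compound for two days before readout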). The following applies: JHH-DIPG-1 viability, CellTiter-Glo ATP luminescence.
A short description of experiment [4]: viability loss in pontine glioma line – cell-based, SU-DIPG-IV, MIPE4.0, CellTiter-Glo, qHTS, dose response (AID 1347063; cut-off not given, nearly all actives have AC50 up to about 30 µM;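 further: compound exposure lasted 48 hours before the viability readout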). The following applies: CellTiter-Glo ATP luminescence.
Experiment [5] in a line: viability loss in pontine glioma line – cell-based, SU-DIPG-XIII, MIPE5.0, CellTiter-Glo, qHTS, dose response (AID 1347064; cut-off not given, nearly all actives have AC50 up to about 23 µM;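 on AC50: cells exposed to compound for 48 hours before the viability read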). As to conditions: CellTiter-Glo ATP luminescence.
The nature of experiment [6]: viability loss in pontine glioma line – cell-based, SU-DIPG-XXV, MIPE5.0, CellTiter-Glo, qHTS, dose response (AID 1347065; cut-off not given, nearly all actives have AC50 up to about 26 µM;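 further: cells exposed to compound for 48 hours before ATP readout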). The following applies: CellTiter-Glo ATP luminescence.
The nature of experiment [7]: growth inhibition of DIPG cells – cell-based, MIPE4.0 library, CellTiter-Glo luminescence, qHTS (AID 1347066; cut-off not given, nearly all actives have AC50 up to about 30 µM;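 further: cells exposed to compound for 48 hours before readout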). As to conditions: SU-DIPG-VI viability, CellTiter-Glo ATP luminescence.
The nature of experiment [8]: JHH-DIPG-1 glioma cell viability, MIPE5.0 library, CellTiter-Glo luminescence, qHTS (AID 1347067; cut-off not given, nearly all actives have AC50 up to about 26 µM;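 further: cells exposed to compound for 48 hours before readout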). The following applies: JHH-DIPG-1 glioma viability, CellTiter-Glo ATP luminescence.
The nature of experiment [9]: growth inhibition of DIPG cells – cell-based, MIPE5.0 library, qHTS (AID 1347068; cut-off not given, nearly all actives have IC50 up to about 30 µM;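 on IC50: cells exposed to compound for 48 hours before viability readout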). The following applies: SU-DIPG-XXV viability. (In general: qHTS replaces the single test concentration by a dilution series.)
Experiment [10] can be described thus: viability loss with induced miR-34 in A549 – imaging, A549 dox-inducible miR-34, nuclei and caspase counts, primary screen (AID 1347080;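 active means compounds whose cell count with miR-34 switched on is under 0.7 times the count with it off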). The following applies: A549 miR-34 inducible, Hoechst nuclei count, 48 h.
Experiment [11] in a line: compounds altering HSF1 focus formation in cells – imaging, Selleck Cancer Library (AID 1347162; in the data active means plate-normalised HSF1 focus index below about 0.46). The following applies: human cells, HSF1 nuclear foci imaging, at 10 µM; SSMD: measured here: HSF1 foci SSMD mean; cell count: measured here: cell number; plate-normalised HSF1 focus index: stronger effect = lower value.
Experiment [12] in a line: MELAS cybrid and Rieske KO viability enhancers – cell-based, MELAS cybrids, Rieske KO mouse fibroblasts, CellTiter-Glo, primary screen (AID 1508586;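 active means mean z-score across replicates of 1.96 or higher in either the MELAS or the Rieske mutant cell line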;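 further: z relative to plate mean and SD of compound and empty wells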). The following applies: low glucose.
The nature of experiment [13]: drug combination growth inhibition, ovarian cancer – cell-based, oncology-focused library, rucaparib conditional, profiling panel (AID 1508598). As to conditions: patient-derived ovarian cancer cells, CellTiter-Glo viability, 144 h, stronger effect = lower value.

Records with an inconclusive call do not appear. Active and inactive are the calls of the source.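 How the source made its calls, unless noted: active means normalized viability below 100% at a tested concentration; inactive means the rest.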

As usually defined, the AC50 is the concentration at which the activity in the assay is half-maximal. As a reminder, the IC50 is the concentration at which inhibition is half-maximal. As usually defined, the viability is a read-out of living cells in per cent, often relative to untreated cells. For `CN1CCC(CNc2ccc3ncc(-c4cccc(OC(F)(F)F)c4)n3n2)CC1`, the AC50 in [1] was 8.33 µM (active); in experiment [2], 18.7 µM (active); in [3] it was 13.2 µM (active); in experiment [4] it was 18.7 µM (active); in experiment [5], 10.5 µM (active); in [6], 5.25 µM (active). The figures for the AC50 in experiment [7] and in [8] were 20.9 µM (active) and 2.63 µM (active), respectively. The IC50 in experiment [9] was 23.5 µM (active). The fold change in [10] (stronger effect = lower value, cell number ratio, induced over uninduced) is 0.872 (inactive); in experiment [10] (measured here: relative caspase fold change +Dox/-Dox) it was 0.583. Also, the cell count came to 4380 in [10] (measured here: total cells with miR-34 induction, stronger effect = lower value); 5020 in experiment [10] (measured here: total cells without miR-34 induction); 7290 in experiment [11]. This molecule had an SSMD in experiment [11] of 1.66. Besides, the plate-normalised HSF1 focus index in experiment [11] was 1.1 (inactive). Besides, the z-score in [12] (MELAS cybrid survival, CellTiter-Glo 48 h, stronger effect = higher value) was -0.102 (inactive); in [12] (Rieske KO mouse fibroblast survival, CellTiter-Glo 72 h) it was -1.76. Besides, the viability in [13] (at 0.000305 µM, OCI-C5x cells, with rucaparib 10 µM, 100% = cells with rucaparib alone) was 112% (inactive); in experiment [13] (at 0.000305 µM, OCI-C5x cells, without rucaparib), 115% (inactive); in [13] (at 0.000305 µM, OCI-P5x cells, with rucaparib 20 µM, 100% = cells with rucaparib alone), 97.3% (active); in experiment [13] (at 0.000305 µM, OCI-P5x cells, without rucaparib) it was 92.4% (active); in [13] (at 0.00122 µM, OCI-C5x cells, with rucaparib 10 µM, 100% = cells with rucaparib alone), 110% (inactive); in experiment [13] (at 0.00122 µM, OCI-C5x cells, without rucaparib), 113% (inactive). In addition, the viability is 100% (inactive) in [13] (at 0.00122 µM, OCI-P5x cells, with rucaparib 20 µM, 100% = cells with rucaparib alone); 94.8% (active) in experiment [13] (at 0.00122 µM, OCI-P5x cells, without rucaparib); 106% (inactive) in experiment [13] (at 0.00488 µM, OCI-C5x cells, with rucaparib 10 µM, 100% = cells with rucaparib alone); 106% (inactive) in experiment [13] (at 0.00488 µM, OCI-C5x cells, without rucaparib); 96.7% (active) in experiment [13] (at 0.00488 µM, OCI-P5x cells, with rucaparib 20 µM, 100% = cells with rucaparib alone); 87.9% (active) in [13] (at 0.00488 µM, OCI-P5x cells, without rucaparib). In addition, the viability in experiment [13] (at 0.0195 µM, OCI-C5x cells, with rucaparib 10 µM, 100% = cells with rucaparib alone) was 110% (inactive); in experiment [13] (at 0.0195 µM, OCI-C5x cells, without rucaparib), 114% (inactive); in [13] (at 0.0195 µM, OCI-P5x cells, with rucaparib 20 µM, 100% = cells with rucaparib alone) it was 99.2% (active); in [13] (at 0.0195 µM, OCI-P5x cells, without rucaparib), 88% (active); in [13] (at 0.0781 µM, OCI-C5x cells, with rucaparib 10 µM, 100% = cells with rucaparib alone), 107% (inactive); in experiment [13] (at 0.0781 µM, OCI-C5x cells, without rucaparib), 109% (inactive). Moreover, the viability in [13] (at 0.0781 µM, OCI-P5x cells, with rucaparib 20 µM, 100% = cells with rucaparib alone) was 93.6% (active); in experiment [13] (at 0.0781 µM, OCI-P5x cells, without rucaparib) it was 82.1% (active); in experiment [13] (at 0.313 µM, OCI-C5x cells, with rucaparib 10 µM, 100% = cells with rucaparib alone), 110% (inactive); in [13] (at 0.313 µM, OCI-C5x cells, without rucaparib) it was 104% (inactive); in experiment [13] (at 0.313 µM, OCI-P5x cells, with rucaparib 20 µM, 100% = cells with rucaparib alone) it was 89.6% (active); in experiment [13] (at 0.313 µM, OCI-P5x cells, without rucaparib), 80.8% (active). For the same molecule, the viability in experiment [13] (at 1.25 µM, OCI-C5x cells, with rucaparib 10 µM, 100% = cells with rucaparib alone) was 130% (inactive); in experiment [13] (at 1.25 µM, OCI-C5x cells, without rucaparib), 98% (active); in experiment [13] (at 1.25 µM, OCI-P5x cells, with rucaparib 20 µM, 100% = cells with rucaparib alone), 82.6% (active); in experiment [13] (at 1.25 µM, OCI-P5x cells, without rucaparib), 70.9% (active); in experiment [13] (at 5 µM, OCI-C5x cells, with rucaparib 10 µM, 100% = cells with rucaparib alone), 123% (inactive); in experiment [13] (at 5 µM, OCI-C5x cells, without rucaparib), 115% (inactive). In addition, the viability in [13] (at 5 µM, OCI-P5x cells, with rucaparib 20 µM, 100% = cells with rucaparib alone) was 50.5% (active); in experiment [13] (at 5 µM, OCI-P5x cells, without rucaparib), 46.6% (active).

With `CC(C)(O)[C@H]1CC[C@@](C)([C@H]2[C@@H](O)C[C@@]3(C)[C@@H]4C[C@H](O[C@@H]5O[C@H](CO)[C@@H](O)[C@H](O)[C@H]5O)[C@H]5C(C)(C)[C@@H](O[C@@H]6OC[C@@H](O)[C@H](O)[C@H]6O)CC[C@@]56C[C@@]46CC[C@]23C)O1`, the call in [1], in [2], in experiment [3], in [4], in [5] and in [6] was inactive. For the same molecule, the outcome in [7], in [8] and in [9] was inactive.

Turning to `O=c1c(-c2ccc(O)cc2)coc2cc(O[C@@H]3O[C@H](CO)[C@@H](O)[C@H](O)[C@H]3O)ccc12`, the molecule was called inactive in [1], in experiment [2], in experiment [3], in experiment [4], in experiment [5] and in experiment [6]. Further, the call in experiment [7], in [8] and in experiment [9] was inactive.

Turning to `CC(C)[C@H](O)C(=O)N[C@@H](C)C(=O)N[C@@H]1C(=O)N(C)CCc2ccccc21`, the result in [1], in experiment [2], in experiment [3], in experiment [4], in [5] and in experiment [6] was inactive. For the same molecule, the molecule was classed as inactive in experiment [7], in [8] and in experiment [9].
